Assay results taken from PubChem BioAssay AID651813 (National Center for Advancing Translational Sciences (NCATS), 2012).
Out of some 2,100 compounds screened, about 1,100 (52%) were called active. Not shown: some 27% with an inconclusive outcome. So high a share suggests a set chosen from earlier hits. The list shows a part of the results. Unmarked numbers belong to inactive results. Calls follow the shape of the dose curve; as a rule, active = well fitted inhibition curve with a large enough effect; inconclusive = small, poorly fitted or top-dose-only effect; inactive = no such curve, though single readings can be large or run the other way.

molecular target: DNA dC->dU-editing enzyme APOBEC-3G (Homo sapiens) (UniProt Q9HC16); assay: qHTS for inhibitors of Vif-A3G interactions: Cherry picks counterscreen; conditions: HeLa A3G-eYFP + Vif (tagged APOBEC3G with the HIV-1 protein that degrades it), eYFP fluorescence, 24 h;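 also: hits raise yellow fluorescence by blocking Vif-driven A3G-eYFP degradation; nearly all actives have a fitted effect of over 70% in size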;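 as to max response: max response given as percent of control signal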
Sequence (Q9HC16 whole entry, looked up): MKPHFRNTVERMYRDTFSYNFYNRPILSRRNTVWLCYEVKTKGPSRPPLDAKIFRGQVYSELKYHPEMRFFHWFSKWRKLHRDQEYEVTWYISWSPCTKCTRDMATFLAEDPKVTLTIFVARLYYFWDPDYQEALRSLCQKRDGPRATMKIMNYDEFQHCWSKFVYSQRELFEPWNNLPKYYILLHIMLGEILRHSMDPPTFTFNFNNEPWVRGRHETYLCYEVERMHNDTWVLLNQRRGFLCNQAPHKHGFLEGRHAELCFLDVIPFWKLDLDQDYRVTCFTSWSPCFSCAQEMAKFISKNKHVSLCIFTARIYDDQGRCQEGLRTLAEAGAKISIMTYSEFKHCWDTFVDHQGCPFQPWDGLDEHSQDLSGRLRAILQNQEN
How it was run: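 Readout is eYFP fluorescence (488 nm excitation, 500-530 nm emission) measured on Acumen Explorer after 24 h compound exposure, several concentrations, at 37 deg C. Cells: HeLa stably co-expressing Vif and C-terminally eYFP-tagged A3G; MG132 positive control.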
Potency is read from the fitted curve at half-maximal effect.

SMILES | Potency | max response [%]
O=[N+]([O-])c1ccc(N/N=C\c2cccn2-c2ccccc2)nc1 | 15.8 µM (active) | 
COc1cc(C(=O)OCC(=O)Nc2ccc(N3CCOCC3)cc2)ccc1OCC(C)C |  | 8.76
O=C(COc1ccc(C(=O)c2ccccc2)cc1)NCc1ccc(F)cc1 | 2.5 µM (active) | 
COc1ccc(Nc2nc3cc(C)ccc3cc2C#N)cc1 | 18.4 µM (active) | 
O=C(N/N=C/c1ccc([N+](=O)[O-])o1)c1cn2ccc3ccccc3c2n1 |  | 3.73
COc1ccc(-c2coc3cc4oc(=O)cc(-c5ccccc5)c4cc23)cc1F | 2.23 µM (active) | 
Cn1c(=O)c(N)c2c3c(c(Br)ccc31)C(=O)c1ccccc1-2 |  | 44.6
COc1ccc(-c2cnc3c(NC=O)cc(-c4cc(OC)c(OC)c(OC)c4)cn23)cc1OC | 12.5 µM (active) | 
O=[N+]([O-])c1ccc(N/N=C/C=C/c2ccco2)cc1 | 18.4 µM (active) | 
Cc1cccc(C(=O)NC(=S)N2CCc3ccccc3C2)c1 |  | -2.8
CSc1ccccc1NC(=O)COC(=O)/C=C/c1ccco1 |  | -23.9
CCC1CCCCN1CCCNC(=O)c1ccc2c(c1)N(Cc1ccccc1F)C(=O)c1ccccc1S2(=O)=O (configuration not stated) | 4.61 µM (active) | 
COc1ccc(N/C=C\C(=O)c2ccc(Br)cc2)cc1OC | 18.4 µM (active) | 
Cc1ccc(CNC(=O)c2cccc3c2C(=O)c2ccc(N4CCCCC4)cc2S3(=O)=O)cc1 | 18.4 µM (active) | 
COc1cccc(C(=O)Nc2ncc3c(n2)CC(c2ccc(OC)cc2OC)CC3=O)c1 (configuration not stated) | 17.7 µM (active) | 
CC(=O)N/N=C/c1cc(C(C)C)cc(/C=N/NC(C)=O)c1O | 18.4 µM (active) | 
Cc1ccc(C)c2nc3sc(C(=O)N4CCOCC4)c(N)c3cc12 | 17.7 µM (active) | 
N#Cc1c(Nc2ccccc2)[n+]([O-])c2ccc(Cl)cc2[n+]1[O-] |  | 26.1
Cc1ccc(C(=O)c2cc([N+](=O)[O-])ccc2N2CCN(C)CC2)cc1 | 7.04 µM (active) | 
COc1cc(/C=C2\C(=N)N3N=C(S(C)(=O)=O)SC3=NC2=O)ccc1OC(=O)c1ccco1 |  | 53.1
COC(=O)c1c(N2C(=O)[C@H]3[C@@H](C2=O)[C@]2(C(=O)Nc4c(C)cccc42)N2CCC[C@@H]32)sc(C)c1C | 6.27 µM (active) | 
COc1ccc2c(Cl)c(C(=O)N/N=C3\CCCC(=O)C3)sc2c1 | 12.5 µM (active) | 
CCCN1C(=O)/C(=C\C=C2\N(CC)c3ccccc3C2(C)C)SC1=S | 2.06 µM (active) | 

SMILES | Potency | max response [%]
CC(C)OC(=O)c1c2c(n3ccccc13)C(=O)c1ccccc1C2=O | 2.59 µM (active) | 
Cc1ccc2nc(/C(C#N)=C/c3ccc(-c4ccc(C(=O)OC(C)C)cc4)o3)[nH]c2c1 | 3.66 µM (active) | 
Cc1cc(N)cc(C)c1-c1c(Br)cc(N)cc1Br | 8.86 µM (active) | 
COc1ccc2c(c1)c(/C=C/c1cc[n+](C)cc1)cn2C | 2.23 µM (active) | 
CCOC(=O)c1c(Nc2ccc(Cl)cc2)sc(/C=C2\C=Nc3ccccc32)c1O | 20.6 µM (active) | 
CCc1ccc(C(=O)NC(=S)Nc2ccc(N3CCOCC3)cc2)cc1 |  | 0.165
O=C1/C(=C\c2ccc(O)cc2)SC(=S)N1Cc1ccccc1 |  | 39.2
COc1ccc(/C=N/NC(=O)c2ccccc2Cl)cc1CSc1nc2ccccc2s1 | 3.14 µM (active) | 
Cc1ccc(-n2nc3c(N4CCCC(C(=O)NCc5ccccc5C)C4)nnc(C)c3c2C)cc1 (configuration not stated) |  | -1.78
C=CCN1C(=O)/C(=C/c2ccc(O)c(OC)c2)S/C1=N/c1nccs1 | 4.61 µM (active) | 
CCN(CC)c1ccc(/C=C2\C(=N)N3N=C(CC(=O)N4CCOCC4)SC3=NC2=O)cc1 | 1.58 µM (active) | 
CC(C)(C)n1ncc2c(=O)n(CC(=O)NCc3ccc(F)cc3)cnc21 | 7.9 µM (active) | 
COc1ccc2nccc(/C=C/c3ccc(N(C)C)cc3)c2c1 | 18.4 µM (active) | 
Cc1c(C(=O)N2CCOCC2)[nH]c2c1C(=O)CC(c1ccccc1Cl)C2 (configuration not stated) | 8.86 µM (active) | 
CCc1cc(/C=C/c2ccnc3ccccc23)ccc1N(C)C | 20.6 µM (active) | 
C=CCOC(=O)C1=C(C)Nc2nnnn2C1c1cccs1 (configuration not stated) |  | -7.35
COc1ccc(-c2[nH]ncc2N=Nc2ccccc2)cc1 | 8.86 µM (active) | 
O=C(O)c1ccccc1N/N=C/c1c(Sc2nnnn2-c2ccccc2)nc2ccccn2c1=O | 4.44 µM (active) | 
O=[N+]([O-])c1ccc(N/N=C/c2sc(N3CCOCC3)nc2-c2ccccc2)c(S(=O)(=O)Nc2ccccc2Cl)c1 | 2.91 µM (active) | 
N#C/C(=C/c1ccc(N2CCCCCC2)o1)c1cccc(F)c1 | 4.61 µM (active) | 
Cn1c(=O)[nH]c(=O)c2c1nc(Br)n2Cc1cccc(Br)c1 | 7.04 µM (active) | 
O=C(NNc1ncc(C(F)(F)F)cc1Cl)c1c(Cl)cccc1Cl | 14 µM (active) | 
N#C/C(=C\c1ccc(N2CCOCC2)o1)c1ccccc1 | 14 µM (active) | 

SMILES | Potency | max response [%]
COc1ccc2nc(NC(=O)Nc3ccccc3OC)sc2c1 | 4.44 µM (active) | 
COc1ccc2cc(C(=O)C3CCCN(Cc4ccccn4)C3)ccc2c1 (configuration not stated) |  | -1.88
CCC(C)[C@H](NC(=O)N1CC(=O)Nc2ccccc21)C(=O)Nc1ccccc1C (some centres not stated) | 9.94 µM (active) | 
O=C(COc1ccccc1)NC(=S)Nc1cccc2c(O)cccc12 |  | -0.841
Cc1noc(C)c1COc1cccc(C(=O)OC(C)C(=O)Nc2ccc3c(c2)OCO3)c1 (configuration not stated) | 3.53 µM (active) | 
CC1=CC(C)(C)NC(=S)N1c1ccc2ccccc2c1 |  | 5
COc1ccc(/C=C(/C(=O)c2cccs2)N2C=CC=CC2=C(C#N)C#N)cc1 | 15.8 µM (active) | 
O=C(c1cc(-c2ccncc2)nc2ccccc12)N1CCN(c2ccccn2)CC1 | 9.94 µM (active) | 
Cc1onc(-c2c(F)cccc2Cl)c1C(=O)O/N=C(\N)c1ccc([N+](=O)[O-])o1 |  | 19.3
Cc1nnc(NC(=O)CSc2nc(C(C)C)nc3ccccc23)s1 | 6.27 µM (active) | 
COc1ccc(S(=O)(=O)Nc2cccc3ccccc23)cc1 | 5.17 µM (active) | 
Fc1cccc(F)c1/C=N/NC(=S)Nc1cccnc1 |  | -2.63
N#CC(C(=S)Nc1ccccc1)c1nc2ccccc2[nH]1 (configuration not stated) |  | -4.48
CCOC(=O)/C=c1/s/c(=C\c2c(OC)ccc3ccccc23)c(=O)n1CC(=O)NCC1CCCO1 (configuration not stated) | 11.2 µM (active) | 
O=C(/C=C/c1ccc(Cl)cc1)c1ccc([N+](=O)[O-])o1 | 12.5 µM (active) | 
CCn1c(SCC(=O)c2c[nH]c3ccccc23)nnc1-c1cccs1 | 18.4 µM (active) | 
Cn1cc(/C=C2\SC(=S)N(NC(=O)c3cccc(Cl)c3)C2=O)c2ccccc21 | 8.2 µM (active) | 
Cc1ccc(S(=O)(=O)N2CCCCC2)cc1NC(=O)Cn1ncc(Cl)c(Cl)c1=O | 12.5 µM (active) | 
COc1ccc(-c2cnc3c(NC=O)cc(-c4ccoc4)cn23)cc1OC | 11.2 µM (active) | 
CCOc1ccc(/C=N/NC(=O)c2cc3c(OC)cccc3[nH]2)cc1 |  | 2.03
N#CC1=C(N)Oc2cc(N)ccc2C1C1CC=CCC1 (configuration not stated) | 5.59 µM (active) | 
CCN(CC)c1ccc2cc(-c3nnc(-c4ccccc4)o3)c(=O)oc2c1 |  | 49.6
Cc1cccc(/C=C/C(=O)c2ccc([N+](=O)[O-])o2)c1 |  | -131

SMILES | Potency | max response [%]
COc1ccc2[nH]c(C(=O)N/N=C/c3ccc(OC)c(O)c3)cc2c1 | 4.44 µM (active) | 
C=CCSc1nnc(C)c(/C=C/Nc2ccc(Cl)cc2)n1 | 20.6 µM (active) | 
OCCCn1c(C2CCCN2c2nc(-c3ccc(F)cc3)cs2)nc2cc(Cl)c(N3CCCCC3)cc21 (configuration not stated) | 16.4 µM (active) | 
CCOC(=O)/C(C#N)=C\C=C1C=CN(C)C=C1 | 2.31 µM (active) | 
Cc1nc(NC(=O)/C=C/c2ccco2)sc1C | 6.27 µM (active) | 
CCn1nc(-c2ccccc2)c2nc3ccccc3nc21 | 23.1 µM (active) | 
Cc1cc2nc3c(=O)n(CCc4ccccc4)c(=O)[nH]c3nc2cc1N | 3.66 µM (active) | 
CN1CCN(c2ccc([N+](=O)[O-])cc2C(=O)c2ccc(Br)cc2)CC1 | 4.98 µM (active) | 
Fc1ccccc1Nc1nc2ccccc2n2nnnc12 | 20.6 µM (active) | 
CCOC(=O)/C(=C/C1=CC(=C/N(C)C)/C(=O)O1)C(C)=O |  | 1.47
Cc1[nH]c2ccccc2c1/C=C/C(=O)c1ccccc1 | 18.4 µM (active) | 
COc1ccc(S(=O)(=O)NCc2ccccn2)cc1NC(=O)c1ccccc1 | 15.8 µM (active) | 
NNC(=O)c1cc2sccc2s1 |  | 2.94
O=C(Nc1nnc(-c2ccc3c(c2)CCCC3)o1)c1c(F)cccc1F |  | 11.9
CCCN1C(=O)S/C(=C\c2ccc(N3CCOCC3)o2)C1=O | 2.23 µM (active) | 
COc1ccc(NC(=O)CN2C(=O)C3(SCC(=O)N3c3ccccc3)c3ccccc32)cc1Cl (configuration not stated) |  | 10.4
CS(=O)(=O)N1N=C(c2ccccc2)CC1c1ccc2c(c1)OCO2 (configuration not stated) | 12.5 µM (active) | 
COc1cc(/C=C2\SC(=Nc3ccccc3)NC2=O)cc(Cl)c1O | 3.66 µM (active) | 
CCOc1ccc(NC(=O)N2CC=C(c3c[nH]c4ccccc34)CC2)cc1 | 18.4 µM (active) | 
Cc1cc(-n2c(SCC(=O)Nc3ccc(Br)cc3)nc3n[nH]c(C)c3c2=N)ccc1Cl |  | -13.3
C=CCN1C(=O)c2cccc3c(N4CCCCC4)ccc(c23)C1=O | 18.4 µM (active) | 
O=C1[C@@H]2[C@@H](CN3CN(c4ccccc4)N=C(c4ccccc4)[C@@]23c2ccccc2)C(=O)N1c1ccccc1 |  | 3.63
CC(=O)Nc1ccc(S(=O)(=O)N2CCSc3ccccc32)cc1 | 4.98 µM (active) | 
